40 molecules from PubChem BioAssay (NCI) can be followed below.

Molecules are shown by their SMILES. This is part of a sample that, as a whole, favours compounds with a hit. Of some 83,000 tested, about 20% had one in any assay.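 Cell lines were cultured in 96-well plates, exposed to a single compound concentration, and assessed for percent growth 48 hours later.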 Values without a mark were called inactive. Activity calls are given as the source filed them. Rule for the calls: active = growth percent below 10; inactive = the rest.

For the assay, the system named is MDA-MB-468 breast. As to the kind of experiment: NCI-60 one-dose screen, 48 h (100 = growth as untreated, 0 = no growth, -100 = all killed). To be noted: 10 µM unless noted.
Take `O=C1C(Cl)=C(Nc2cccc3cc4ccccc4nc23)C(=O)c2ccccc21`: the growth is 40.9%.
On to `O=P(O)(O)C(O)(Cc1cccnc1)P(=O)(O)O`, for which the growth was 80.6%.
`CC/C=C\C[C@H](O)C/C=C1/C(=O)C=C[C@@H]1C/C=C\CCCC(=O)N(C)C`: the growth is -67.8% (active).
With `CCOC(=O)c1cc2c(n(C)c1=O)-c1cnn(-c3ccc(OC)cc3)c1CC2`, the growth is 93.2%.
The same measure for `COc1cccc(N2CCN(CC(=O)N3CCN(c4nnc(-c5ccc(Cl)cc5)c(-c5ccc(Cl)cc5)n4)CC3)CC2)c1`: 76.5%; for `Cl.Fc1c[c-]c(-c2ccccn2)c(F)c1.[Pt].c1ccc(P(c2ccccc2)C([PH+](c2ccccc2)c2ccccc2)[PH+](c2ccccc2)c2ccccc2)cc1`: -4.27% (active).
For `COc1ccc(CNCCCN2C(=O)c3ccc4c5c(ccc(c35)C2=O)C(=O)N(CCCNCCCCNCCCN)C4=O)c(OC)c1OC`, the growth is -85.6% (active).
Regarding `O=Nc1c(-c2c(O)[nH]c3cc(Br)ccc23)[nH]c2ccccc12`, the growth is -34.2% (active).
In the case of `COc1cc(/C=C/c2ccnc3ccccc23)cc(OC)c1OC`, the growth was -8% (active).
As to `Cc1ccc(NC2CC(=O)N(c3c(C)cc(C)cc3C)C2=O)c(C)c1` (stereo not given), the growth is 114%.
The same measure for `COc1cc(Cn2c(-c3ccccc3)cc3c2-c2oncc2CC3)cc(OC)c1`: -21.4% (active); for `O=Cc1ccc(O)c(O)c1`: 93.4%.
On to `CCN(CCC#N)c1ccccc1`, for which the growth is 118%.
Turning to `CCOP(=O)(OCC)OC[C@]12CCC(C)(C)C[C@H]1C1=CC[C@@H]3[C@@]4(C)CC[C@H](OP(=O)(OCC)OCC)C(C)(C)[C@@H]4CC[C@@]3(C)[C@]1(C)CC2`, the growth is 40.9%.
The same measure for `Cn1cc(Nc2nccc(-c3ccc(N4CCCC4)c(C#N)c3)n2)cn1`: 61.8%; for `CC(C)(C)C1=CC(=O)C(C(C)(C)C)=CC1=O`: 96.7%.
Take `NC(N)=Nc1ccc(Oc2cccc(NC(N)=Nc3ccc(Br)c(C(F)(F)F)c3)c2)cc1`: the growth was 4.68% (active).
With `O=C(O)c1ccc(Cl)cc1Nc1ccc(F)cc1`, the growth was 27.9%.
For the molecule `Cc1ccc(-c2cc3c(cc2O)C2CCCCC2(N2CCOCC2)O3)cc1` (stereo not given), the growth was 87.9%.
The same measure for `O=C(Nc1ccc(-n2cc(-c3ccncc3)c(-c3ccc(O)c(Cl)c3)n2)cc1)Nc1cccc(Cl)c1Cl`: 43.5%; for `COc1ccc(NC(=O)c2ccc(Nc3ncnc4[nH]c(C)c(C)c34)cc2)cc1`: 119%.
The same measure for `O=C(/C=C/c1ccc(F)cc1)c1ccc(NC(=O)N2CCN(c3cc4c(cc3F)c(=O)c(C(=O)O)cn4C3CC3)CC2)cc1`: 68.3%; for `C=CCn1c(SCC(=O)Nc2ccc(/C(C)=N/O)cc2)nnc1-c1cc(-c2ccc(S(N)(=O)=O)cc2)nc2ccccc12`: 57%; for `COC(=O)c1[nH]cnc1/N=N/N(C)CCO`: 87.2%.
On to `O=C(Nc1ccc(OS(=O)(=O)Cc2ccccc2)cc1)C12CC3CC(CC(C3)C1)C2`, for which the growth was 66.6%.
With `C=C1C(=O)O[C@H]2[C@H]1CC/C(CNC(=O)/C=C/c1ccccc1)=C\CC[C@@]1(C)O[C@@H]21`, the growth is -30.2% (active).
Regarding `COc1ccc(N=c2nc3sc4cc(Cl)ccc4n3c(N)c2C#N)cc1`, the growth was -7.79% (active).
`C[C@@H]1C(=O)[C@@H]2C[C@@H](O)[C@@H](O)C[C@]2(C)[C@H]2CC[C@@]3(C)C(=C12)CC[C@@H]3[C@@](C)(O)[C@H](O)CCC(C)(C)O`: the growth is 103%.
With `COc1cc(/C=C\c2cc(OC)c(OC)c(OC)c2)cc(NS(=O)(=O)c2ccc(Cl)cc2)c1OC`, the growth was 19.1%.
Turning to `CCC/C=C(\C)C(C)(C#N)C(=O)OCC` (stereo not given), the growth is 102%.
For `Cc1c(-c2noc(-c3ccc([N+](=O)[O-])cc3)n2)no[n+]1[O-]`, the growth is 104%.
Take `CC(=O)c1cc2c(N)c(C(=O)Nc3cccc4ccccc34)sc2nc1C`: the growth was 4% (active).
The same measure for `COc1ccc(NC(=S)N/N=C/c2ccccc2SSCCC(=O)OC[C@H]2O[C@H](O)[C@H](O)[C@@H](O)[C@@H]2O)cc1`: -8.32% (active); for `CCOC(=O)Cn1nnc(-c2ccc(OCc3ccccc3F)cc2)n1`: 90.4%; for `CS(=O)(=O)c1ccc2c(c1)c1c(n2Cc2ccc(Cl)cc2)CCCC1`: 50.4%.
With `Cc1cc(Br)ccc1-n1cc(C#N)c(N)c1C(=O)c1ccc(Br)cc1`, the growth was 93.4%.
As to `COc1ccc(Cn2c(NCCCN(C)C)nc(=O)n(Cc3ccc(F)cc3)c2=O)cc1`, the growth was 85.8%.
As to `NC(=O)CSc1oc(-c2ccccc2)nc1S(=O)(=O)c1ccc(Br)cc1`, the growth is 73.9%.
The same measure for `Cc1ccc(C2CC(c3cccs3)=NN2c2ccc(S(N)(=O)=O)cc2)s1` (stereo not given): 16.3%; for `COC(=O)CC/C(C)=N\Nc1ccc([N+](=O)[O-])cc1`: 71.1%.
